Results published in the supplement of paper PMC11219838.
A number with no mark means an inactive call.

How the values were obtained:
Settings in all cases: 60 µM; 5 days; temperature: 20 °C
Meloidogyne hapla J2 = experiment: proportion of mobile M. hapla J2 relative to DMSO control (fraction of DMSO control); higher = more viable, less nematicidal, active = 0.7 or less
Method in brief: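 About 25 M. hapla J2 were added per 96-well well in distilled water, and compound was pinned to 60 µM final (0.6% v/v DMSO). Sealed plates were shaken at 200 rpm for 5 days at 20 °C, then 2 µL 1 M NaOH was added before microscopic mobility scoring. Mobility was divided by the mean of eight DMSO wells on the same plate, and two biological replicates were averaged.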

[1] = test system: Caenorhabditis elegans dauer (daf-2(e1370)); experiment: proportion of mobile C. elegans dauer larvae relative to DMSO control (fraction of DMSO control); higher = more viable, less nematicidal, active = 0.63 or less; extreme values may be limits of the assay
Method in brief: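 Compound was added by pinning to 60 µM final, giving 0.6% v/v DMSO, in 96-well plates containing about 20 C. elegans dauers per well in liquid NGM. These dauers came from synchronized larvae held on MYOB plates with E. coli OP50 for 48 h at 25 °C. Plates were sealed and shaken at 200 rpm at 20 °C for 5 days. Under a dissection microscope, the proportion of mobile worms was scored relative to DMSO wells, and two biological replicates were averaged.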

Ditylenchus dipsaci = experiment: proportion of mobile D. dipsaci (mixed stage) relative to DMSO control (fraction of DMSO control); higher = more viable, less nematicidal, active = 0.86 or less; extreme values may be limits of the assay
Method in brief: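 D. dipsaci were grown on pea plants in Gamborg B-5 agar and extracted through a filter funnel into water, and about 20 worms were added per 96-well well in distilled water. Compound was pinned to 60 µM final (0.6% v/v DMSO), and sealed plates were shaken at 200 rpm for 5 days at 20 °C. After 2 µL 1 M NaOH was added, mobile worms were scored microscopically. Mobility was expressed relative to DMSO controls and averaged over two biological replicates.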

| SMILES | proportion of mobile M. hapla J2 (Meloidogyne hapla J2) | proportion of mobile C. elegans dauer larvae [1] | proportion of mobile D. dipsaci (Ditylenchus dipsaci) |
| --- | --- | --- | --- |
| COC(=O)c1ccc(NC(=O)CSc2nnc(-c3ccc(Cl)cc3Cl)o2)cc1 | 0.929 | 1 | 1 |
| Cc1cc(OCc2nc(-c3ccncc3)no2)cc(C)c1Br | 1.03 | 1 | 1 |
| COc1cccc(-c2noc(COc3ccc(Br)cc3)n2)c1 | 0.942 | 1 | 1 |
| COc1ccc(OCc2nc(-c3ccccc3)no2)cc1 | 0.891 | 1 | 1 |
| Cc1ccccc1-c1noc(-c2ccccc2OCC(N)=O)n1 | 0.993 | 1 | 1 |
| Cn1c(SCc2nnc(-c3ccccc3)o2)nnc1-c1ccco1 | 0.827 | 1 | 1 |
| Cc1ccccc1OCc1nc(-c2ccc(Br)cc2)no1 | 0.788 | 1 | 1 |
| COc1ccc(-c2nnc(SCc3csc(N)n3)o2)cc1 | 0.941 | 1 | 1 |
| COC(=O)c1ccc(CSc2nnc(-c3cccnc3)o2)cc1 | 1.03 | 1 | 1 |
| Cc1cc(Cl)ccc1OCc1nc(-c2cccnc2)no1 | 1 | 1 | 1 |
| N#Cc1ccc(CSc2nnc(-c3ccncc3)o2)cc1 | 0.972 | 1 | 1 |
| Cc1ccc(C(=O)CSc2nnc(-c3ccco3)o2)o1 | 0.906 | 1 | 1 |
| Cc1cc(OCc2nc(-c3ccncc3)no2)ccc1Br | 1.05 | 1 | 1 |
| Fc1cccc(-c2nc(-c3cccnc3)no2)c1 | 1.08 | 1 | 1 |
| Cc1ccccc1OCc1nc(-c2ccc(F)cc2)no1 | 0.909 | 1 | 1 |
| c1ccc(-c2noc(COc3cccc4ccccc34)n2)nc1 | 0.936 | 1 | 1 |
| Cc1cc(NC(=O)CSc2nnc(-c3ccccc3Cl)o2)no1 | 0.915 | 1 | 1 |
| CCOC(=O)c1ccc(NC(=O)c2ccccc2-c2nc(-c3cccc(C)c3)no2)cc1 | 0.777 | 1 | 1 |
| Cc1ccc(-c2noc(COc3cc(C)ccc3C)n2)cc1 | 0.994 | 1 | 1 |
| Cc1ccc(-c2noc(-c3cccc(Br)c3)n2)cc1 | 1.04 | 1 | 1 |
| CC(C)c1ccc(NC(=O)CSc2nnc(-c3ccc(Br)cc3)o2)cc1 | 1.03 | 1 | 1 |
| CCOc1cc(-c2nc(-c3ccccc3OC)no2)cc(OCC)c1OCC | 0.978 | 1 | 1 |
| COc1ccc(-c2noc(COc3ccc(Cl)cc3Cl)n2)cc1 | 0.874 | 1 | 1 |
| O=C(Nc1ccccc1-c1nc(-c2cccnc2)no1)c1ccc(Cl)cc1 | 0.98 | 1 | 1 |
| N#Cc1ccc(CSc2nnc(-c3ccccc3)o2)cc1 | 0.798 | 1 | 1 |
| COc1ccc(-c2nnc(SCC(=O)Nc3ccccc3C(C)C)o2)cc1 | 0.877 | 1 | 1 |

| SMILES | proportion of mobile M. hapla J2 (Meloidogyne hapla J2) | proportion of mobile C. elegans dauer larvae [1] | proportion of mobile D. dipsaci (Ditylenchus dipsaci) |
| --- | --- | --- | --- |
| CCCCCSc1nnc(-c2ccc(Cl)cc2Cl)o1 | 0.96 | 1 | 1 |
| O=C(CSc1nnc(-c2cccc(Br)c2)o1)NC1CCCCC1 | 0.778 | 1 | 1 |
| COc1nc(-c2ccc(Cl)cc2)ccc1-c1noc(C)n1 | 1.03 | 1 | 1 |
| COc1ccc(CSc2nnc(-c3ccc(Cl)cc3Cl)o2)cc1 | 1.01 | 1 | 1 |
| Clc1ccccc1-c1noc(-c2cccnc2)n1 | 0.883 | 1 | 1 |
| Cc1cc(OCc2nc(-c3cccnc3)no2)c(C)c(C)c1Br | 0.934 | 1 | 1 |
| O=C(CSc1nnc(-c2ccncc2)o1)Nc1cc(C(F)(F)F)ccc1Cl | 0.841 | 1 | 1 |
| COc1cccc(-c2noc(COc3cc(C)cc(C)c3)n2)c1 | 1.02 | 1 | 1 |
| CCNC(=O)c1ccccc1-c1nc(-c2ccc(OC)cc2)no1 | 0.785 | 1 | 1 |
| Cc1ccc(-c2nnc(SCc3ccccc3C#N)o2)cc1 | 0.937 | 1 | 1 |
| CC(C)C(=O)Nc1ccccc1-c1nc(-c2cccnc2)no1 | 0.935 | 1 | 1 |
| Cc1ccc(-c2nnc(SCc3c(C)cc(C)cc3C)o2)cc1 | 0.926 | 1 | 1 |
| CCCC(=O)Nc1ccccc1-c1nc(-c2ccncc2)no1 | 0.99 | 1 | 1 |
| O=C(CSc1nnc(-c2ccccc2)o1)NCc1ccccc1 | 0.948 | 1 | 1 |
| O=C(Nc1ccccc1-c1nc(-c2ccncc2)no1)c1cccc(Cl)c1 | 1.04 | 1 | 1 |
| Cc1cc(Cl)ccc1OCc1nc(-c2ccc(F)cc2)no1 | 0.859 | 1 | 1 |
| Cc1cc(Br)ccc1OCc1nc(-c2ccncc2)no1 | 1.01 | 1 | 1 |
| Clc1cc(Br)ccc1OCc1nc(-c2ccccn2)no1 | 1.01 | 1 | 1 |
| COc1ccc(Cl)cc1-c1noc(COc2ccccc2)n1 | 0.953 | 1 | 1 |
| COc1ccc(-c2nnc(SCc3ccccc3C)o2)cc1 | 0.942 | 1 | 1 |
| O=C(CSc1nnc(-c2ccc(Br)cc2)o1)NC1CCCC1 | 0.944 | 1 | 1 |
| CCc1ccc(OCc2nc(-c3ccc(C)cc3)no2)cc1 | 1.04 | 1 | 1 |
| Clc1ccc(-c2nnc(SCc3ccccc3)o2)cc1 | 0.827 | 1 | 1 |
| CC(Sc1nnc(-c2cccnc2)o1)C(=O)c1ccccc1 (configuration not stated) | 1.03 | 1 | 1 |
| COc1ccc(CCC(=O)Nc2ccc(-c3noc(COc4ccccc4C)n3)cc2)cc1 | 0.898 | 1 | 1 |
| O=C(CSc1nnc(-c2ccco2)o1)Nc1cccc2ccccc12 | 0.956 | 1 | 1 |

| SMILES | proportion of mobile M. hapla J2 (Meloidogyne hapla J2) | proportion of mobile C. elegans dauer larvae [1] | proportion of mobile D. dipsaci (Ditylenchus dipsaci) |
| --- | --- | --- | --- |
| Clc1ccc(SCc2nc(-c3ccccn3)no2)cc1 | 0.0259 (active) | 0.5 (active) | 1 |
| Cc1ccc(OCc2nc(-c3ccncc3)no2)cc1C | 1.03 | 1 | 1 |
| COc1ccc(-c2nnc(SCC(=O)Nc3c(F)cc(F)cc3Br)o2)cc1 | 1.03 | 1 | 1 |
| Brc1ccc(-c2noc(-c3cccs3)n2)cc1 | 0.884 | 0.383 (active) | 1 |
| CCOc1nc(C)ccc1-c1noc(-c2cccc(C)c2)n1 | 0.847 | 1 | 1 |
| Ic1ccc(CSc2nnc(-c3ccco3)o2)cc1 | 0.872 | 1 | 1 |
| Cc1ccc(-c2noc(COc3ccccc3C)n2)cc1 | 1.01 | 1 | 1 |
| Cc1cc(OCc2nc(-c3ccccn3)no2)c(C)cc1Br | 0.711 | 1 | 1 |
| Cc1ccc(-c2nc(-c3cccc(C)c3)no2)cc1 | 0.87 | 1 | 1 |
| Brc1ccc(-c2nnc(-c3cccs3)o2)o1 | 1.07 | 0.75 | 0.362 (active) |
| Brc1ccccc1-c1nc(-c2ccc3c(c2)OCO3)no1 | 1.04 | 1 | 1 |
| Cc1cc(OC(C)c2nc(-c3cccnc3)no2)ccc1Cl (configuration not stated) | 0.862 |  | 1 |
| CCOc1ccc(-c2noc(-c3ccncc3)n2)cc1OC | 1 |  | 1 |
| COc1cccc(-c2noc(COc3ccc(C(C)C)cc3)n2)c1 | 0.968 |  | 1 |
| COc1cccc(-c2noc(COc3ccc(C)cc3)n2)c1 | 0.769 | 1 | 1 |
| O=C(NCCc1ccccc1)c1ccccc1-c1nc(-c2ccccc2Cl)no1 | 0.669 (active) |  | 1 |
| CCOc1ccccc1-c1nc(-c2ccc(Cl)cc2)no1 | 0.856 |  | 1 |
| O=C(CSc1nnc(-c2ccc(Br)cc2)o1)Nc1nccs1 | 1.01 | 1 | 1 |
| COc1ccc(-c2noc(-c3ccccc3C)n2)cc1 | 0.898 |  | 1 |
| Clc1cccc(OCc2nc(-c3cccs3)no2)c1 | 0.942 |  | 1 |
| Cc1cccc(-c2noc(-c3cccc(Cl)c3)n2)c1 | 1 |  | 1 |
| N#Cc1ccc(OCc2nc(-c3cccs3)no2)cc1 | 0.908 |  | 1 |
| CCSc1nnc(-c2ccc(Cl)cc2Cl)o1 | 0.607 (active) |  | 0.739 (active) |
| Cc1ccccc1OCc1nc(-c2ccc3c(c2)OCO3)no1 | 0.878 |  | 1 |
